PfHsp40 yeast: compounds rescuing yeast from Plasmodium falciparum HSP40 toxicity; AID 504582; actives 0.68% (n = 340,000); growth rescue, % at 12.5 µM; S. cerevisiae expressing PfHsp40, growth rescue, ATP luminescence; in the data active = growth rescue above about 28%, passing the limit was not always enough; inconclusive = no clear call, values can overlap the other calls;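 note: yeast W303a lacking pdr1 and pdr3 grown in galactose medium; growth measured after three days at 30 °C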
BH1578 lux ind: inducers of Vibrio cholerae quorum light production without autoinducers | V. cholerae BH1578 lux reporter, luminescence, 6 h | activation, % at 18.7 µM | actives 0.16% (n = 350,000); in the data active = activation mostly above about 9.7%, no sharp cut-off; inconclusive = no clear call, values can overlap the other calls; inactive = mostly below about 3.7%
3CLpro inhibitor: SARS-CoV 3CLpro protease inhibition | P0C6X7 | recombinant SARS-CoV 3CLpro, quenched FRET peptide cleavage | inhibition, % at 6 µM | actives 0.14% (n = 290,000) | AID 1706; in the data active = inhibition above about 12%
VHR inh abs: blocks human VHR1 dual specificity phosphatase; inhibition, % at 13.3 µM; actives 0.52% (n = 290,000); recombinant VHR phosphatase, pNPP absorbance; P51452; in the data active = inhibition above about 50%
Target sequence (P51452 whole entry, looked up): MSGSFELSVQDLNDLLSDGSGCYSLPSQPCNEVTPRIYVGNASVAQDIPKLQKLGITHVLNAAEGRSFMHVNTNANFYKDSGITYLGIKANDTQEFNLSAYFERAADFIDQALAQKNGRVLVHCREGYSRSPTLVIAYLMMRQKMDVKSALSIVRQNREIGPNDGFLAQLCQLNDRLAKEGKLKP
BJeLR lethal: kills HRASV12-expressing BJeLR cells | inhibition, % (concentration not given with the values) | BJeLR (HRASV12) viability, CellTiter-Glo ATP luminescence, 48 h | AID 1554 | actives 0.17% (n = 300,000); in the data active = inhibition above about 50%; inconclusive = no clear call, values can overlap the other calls
MazF activator: activators of E. coli MazEF toxin-antitoxin RNase; FAM/BHQ RNA-DNA oligo cleavage fluorescence, 5 h; activation, % at 20 µM; actives 0.32% (n = 350,000); AID 504720; in the data active = activation above about 50%
Target sequence (P0AE70 whole entry, looked up): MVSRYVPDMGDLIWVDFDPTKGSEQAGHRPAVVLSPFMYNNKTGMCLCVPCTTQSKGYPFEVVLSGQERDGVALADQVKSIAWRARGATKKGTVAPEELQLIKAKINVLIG
An asterisk follows results filed as active; i = inactive; ? = inconclusive; · = no result given; ! = not active in a repeat. A selection: hits, their analogues and other compounds. The true share with any hit is near 1.7%.

SMILES	PfHsp40 yeast	BH1578 lux ind	3CLpro inhibitor	VHR inh abs	BJeLR lethal	MazF activator
CCOc1ccccc1N(C)C(=O)c1cn(C)c(=O)c2ccccc12	0	-1	4	51*	-9	6
COc1ccc(-c2nn(CC(=O)Nc3ccc(Cl)c(Cl)c3)c(=O)c3ccccc23)cc1	-1	1	3	52*	8	-12
Cc1ccc(CNC(=O)c2ccc(NC(=O)CCS(=O)(=O)c3cccs3)cc2)cc1	1	i	3	15	5	-45
O=C(NC(=S)N1CCc2ccccc21)c1ccc(Br)o1	36*	i	2	9	9	0
COC(=O)c1ccccc1NS(=O)(=O)c1ccc2c(c1)oc(=O)n2C	0	0	-2	52*	-4	6
N=c1c2c(-c3ccccc3)c(-c3ccccc3)n(Cc3ccco3)c2ncn1CCCn1ccnc1	235*	0	2	-4	52*	22
COc1ccccc1C(=O)Oc1ccc2c(c1)O/C(=C\c1ccncc1)C2=O	0	9	5	-2	1	206*
CC(C)(C)OC(=O)NCc1ccc(CNC(=O)c2[nH]cnc2C(=O)NC2CCN(C(=O)OC(C)(C)C)CC2)cc1	4	i	·	·	·	11
O=C(Nc1ccc(O)c(-c2nc3ccccc3s2)c1)c1cccs1	1	0	2	5	1	53*
Clc1ccc(CSc2cnnc3ccccc23)cc1Cl	0	i	·	·	·	8
Cn1c(=O)c2[nH]c(-c3ccc(S(=O)(=O)O)cc3)nc2n(C)c1=O	-1	i	·	·	10	-12
CNC(=S)NNC(=O)c1sccc1OCc1ccc(Cl)cc1Cl	-1	-1	3	18	6	6
COc1ccc(NC(=O)CCNC(=O)c2ccccc2Cl)cc1S(=O)(=O)N1CCCCC1	·	i	·	·	·	1
Cc1nc(SCC(=O)NC(=O)NCc2ccccc2)nc(C)c1C	0	1	3	-15	-2	-5
Cc1ccc(NC(=O)C(CC(C)C)NC(N)=O)cc1Cl (configuration not stated)	-2	-3	2	8	2	4
O=C(Nc1ccc2c(c1)OCCO2)c1c[nH]c(=O)n(-c2ccc(F)c(Cl)c2)c1=O	1	i	1	5	-3	0
Cc1cccnc1C(NC(=O)C1CCN(CCOc2ccc(F)cc2)CC1)c1ccc(F)cc1 (configuration not stated)	·	i	·	·	·	·
COC(=O)c1ccccc1NC(=O)NCc1cccnc1	0	0	5	-9	4	1
CCCN1CCN(CCCNC(=O)c2cc3c(=O)oc4ccc(C)cc4c3s2)CC1	-1	0	-8	50*	-3	21
O=C(COc1ccc(Cl)cc1)NCc1nnc2c3ccccc3c(-c3ccccc3)nn12	0	-1	2	51*	-7	1
CCOC(=O)c1sc(=S)n(-c2ccccc2Cl)c1C	2	-1	-5	17	-11	-2
O=c1ccc(=O)n(CCc2ccccn2)[nH]1	0	1	·	·	·	-5
CC(C)N(Cc1ccccc1)C(=O)COC(=O)c1ccc(O)cc1	1	i	·	·	·	-6
CCCCn1c(N)c(N(C)C(=O)c2ccc(-n3cccn3)cc2)c(=O)[nH]c1=O	0	i	·	·	·	5
O=C(Nc1ccc(O)c(-c2nc3ccccc3s2)c1)c1cc(=O)c2ccccc2o1	-2	0	-2	53*	-2	3
SMILES	PfHsp40 yeast	BH1578 lux ind	3CLpro inhibitor	VHR inh abs	BJeLR lethal	MazF activator
COc1cc2c(c(OC)c1OC)-c1ccc(N(C)CC(OC)OC)c(=O)cc1[C@@H](NC(C)=O)CC2	11	i	-3	18	50	0
CCOc1ccc(NS(=O)(=O)c2ccc(N)cc2)cc1	-1	-4	2	-6	3	12
C=CCN(C(=O)CSc1nc2ccsc2c(=O)n1Cc1ccc(C(=O)O)cc1)c1ccccc1	·	i	·	·	·	4
C#CCOCCOCCOCCNc1nc(N2CCN(C(=O)CCCCCCCCCCNC(=O)Cn3cc(C[C@@H](C)O)nn3)CC2)nc(N2CCN(C(=O)CCCCCCCCCCNC(=O)[C@@H]([C@H](C)CC)n3cc(CCCCCN)nn3)CC2)n1	4	i	·	·	·	-43
O=C(NC1CC2CCC(C1)N2Cc1ccccc1)c1ccccc1Br (configuration not stated)	-2	0	4	100	2	9
CCc1ccc(/C=C2\SC(=S)N(CCCC(=O)NCCCN3CCOCC3)C2=O)cc1	·	0	·	·	·	10
CCOC(=O)/C(=N/Nc1ccc(Br)cc1)N1CC(C)OC(C)C1 (configuration not stated)	36*	·	·	·	·	-15
CCC(C)(C)NC(=O)C(c1ccc(O)cc1)N(CCOC)C(=O)CCC(=O)Nc1nccs1 (configuration not stated)	1	-4	1	21	-1	235*
Cc1cccc(C(=O)Nc2ccc3c(c2)ncn3C)c1	2	0	10	-9	-5	1
COc1ccc(NC(=O)CCNC(=O)c2ccco2)cc1Cl	0	0	-5	10	-6	-9
COc1cc2c(C#N)c(N3CCCC3)nc(N)c2c(N)n1	0	2	-5	16	0	90*!
CCOc1ccccc1NC(=S)NC(=O)c1ccco1	75*	i	-2	17	-10	-3
O=C(COc1ccccc1F)OCC(=O)c1ccc([N+](=O)[O-])cc1	1	i	·	·	·	-10
O=C(NNC(=O)c1cc(F)c(F)cc1Cl)c1ccc(NS(=O)(=O)c2cccs2)cc1	1	0	·	·	·	5
Cc1ccc(S(=O)(=O)Nc2cccc(C(=O)N3CCOCC3)c2)c(C)c1NS(C)(=O)=O	-1	i	-5	59*	-7	10
COC(=O)c1ccccc1NC(=O)C1CCN(c2ncnc3c2nc2n3CCCCC2)CC1	1	i	-1	9	-2	7
Clc1ccc(-c2csc(-c3cccnc3)n2)s1	29*	5	1	8	-9	3
COC(=O)Cc1nnc(NC(=O)C(C)C)s1	-1	i	-3	6	2	4
Cc1cccc(NS(=O)(=O)c2ccc(-c3cnc(C4CC4)o3)cc2)c1C	367*	i	1	36	53*	0
Cc1ccccc1OCC(=O)Nc1ccc(S(=O)(=O)Nc2ccccn2)cc1	11	i	0	0	-11	2
Cc1cccc(NC(=O)Cn2c(=O)n(Cc3ccco3)c(=N)c3c4c(sc32)COC(C)(C)C4)c1	0	-1	-3	52*	2	4
CN(C)c1ccc(CNC(=O)C2(C)Cc3c(-c4cccc(C(N)=O)c4)ccnc3O2)cc1 (configuration not stated)	·	i	·	·	·	·
CCC(C)NC(=O)c1ccc(CNS(=O)(=O)c2ccc3c(c2)C(C)(C)C(=O)N3C)cc1 (configuration not stated)	2	0	-4	17	4	107*
CNc1nc(SCc2ccc(C)cc2)nc2c1CCCC2	199*	4	-4	10	2	2
CCC(C)c1ccc(C(C)NC(=S)NCc2ccc(F)cc2)cc1 (configuration not stated)	-1	0	2	2	-9	-5

Assay outcomes deposited in PubChem BioAssay by several laboratories.
